# APOBEC3A inh: APOBEC3A ssDNA deaminase inhibitors, primary screen, selectivity assay for APOBEC3G inhibitor project, biochemical, FAM/TAMRA oligo cleavage fluorescence | actives 0.41% (n = 330,000) | DNA dC->dU-editing enzyme APOBEC-3A (Homo sapiens), P31941 | recombinant A3A, FAM/TAMRA ssDNA deamination fluorescence | inhibition, % at 20 µM;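 active means at least 40% inhibition at 20 µM here, with at most 30% in a related deaminase screen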;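 further: plate controls were A3A with DMSO for no effect and wells lacking A3A enzyme for full effect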
# Target sequence (P31941 whole entry, looked up): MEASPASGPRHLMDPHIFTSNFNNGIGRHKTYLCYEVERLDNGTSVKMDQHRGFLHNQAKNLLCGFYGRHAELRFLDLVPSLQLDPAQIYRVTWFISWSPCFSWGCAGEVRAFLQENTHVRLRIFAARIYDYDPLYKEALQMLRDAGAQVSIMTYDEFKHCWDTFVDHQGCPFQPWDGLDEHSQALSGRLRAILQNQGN
# PABP FP inh: PABP poly(A) RNA binding inhibitors, primary screen, biochemical, fluorescence polarization, uHTS; Polyadenylate-binding protein 1 (Homo sapiens), P11940; calls only at 35 µM; actives 1% (n = 290,000); AID 2014, 2009;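 further: calls also rest on retests at 20 µM and on dose response follow-up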
# A3G deaminase: APOBEC3G DNA deaminase inhibitors, primary screen, biochemical, fluorescence, single-stranded DNA substrate, uHTS; DNA dC->dU-editing enzyme APOBEC-3G (Homo sapiens), Q9HC16; recombinant A3G, ssDNA deamination FAM/TAMRA fluorescence; inhibition, % at 20 µM; actives 0.28% (n = 330,000); AID 493012, 2011;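 active means inhibition of at least 40% at 20 µM, with no more than 30% in the related APOBEC3A deaminase screen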;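 further: plate controls were DMSO wells with A3G for no effect and wells lacking A3G enzyme for full effect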
# Target sequence (Q9HC16 whole entry, looked up): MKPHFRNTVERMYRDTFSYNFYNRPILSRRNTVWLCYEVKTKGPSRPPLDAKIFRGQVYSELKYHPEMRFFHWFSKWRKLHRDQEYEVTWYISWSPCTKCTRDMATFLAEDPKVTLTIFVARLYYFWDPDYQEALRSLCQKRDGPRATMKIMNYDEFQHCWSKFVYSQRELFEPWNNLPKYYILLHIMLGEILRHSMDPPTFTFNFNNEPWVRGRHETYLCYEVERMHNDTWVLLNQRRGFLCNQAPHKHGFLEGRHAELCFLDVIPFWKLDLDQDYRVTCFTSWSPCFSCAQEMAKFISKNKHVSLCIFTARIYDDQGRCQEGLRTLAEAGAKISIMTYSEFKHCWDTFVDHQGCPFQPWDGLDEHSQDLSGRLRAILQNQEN
# MLLE-PAM2 inh: inhibitors of PABP1 MLLE–PAM2 peptide binding, primary screen, biochemical, fluorescence polarization, FITC-PAM2, GST-MLLE. inhibition, % at 20 µM. actives 0.36% (n = 360,000). AID 588489, 2011; in the data active means inhibition above about 35%, passing the limit was not always enough;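 further: plate controls were DMSO wells with GST-MLLE for no effect and wells lacking GST-MLLE protein for full effect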
# eIF4H FP inh: human eIF4H binding inhibitors, primary screen, translation initiation inhibitor project, biochemical, uHTS, fluorescence polarization; Eukaryotic translation initiation factor 4H (Homo sapiens), Q15056; inhibition, % at 35 µM; AID 2012, 2009; actives 0.94% (n = 290,000); eIF4H fluorescence polarization binding assay;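 further: calls also rest on retests at 20 µM and on dose response follow-up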
# PHOSPHO1 inh: PubChem AID 1565. recombinant PHOSPHO1, absorbance phosphatase assay. Phosphoethanolamine/phosphocholine phosphatase (Homo sapiens), Q8TCT1. actives 1.1% (n = 290,000). inhibition, % at 13.3 µM; in the data active means inhibition above about 60%
# A3A conf: APOBEC3A deaminase inhibitors, retest, confirmation, selectivity assay for APOBEC3G inhibitor project, biochemical, single concentration, fluorescence readout; shares compounds with APOBEC3A inh; recombinant A3A, ssDNA deaminase UDG fluorescence assay; inhibition, % at 20 µM; actives 63% (n = 1,400);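 active means inhibition reaching a set limit, 80% of the first screen's cutoff, at 20 µM in any replicate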;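 further: plate controls were DMSO wells with A3A for no effect and wells lacking A3A enzyme for full effect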
# UDG ctr A3A: E. coli UDG inhibitors, confirmation, counter-screen for APOBEC3A inhibitor project, biochemical, single concentration, fluorescence, FAM/TAMRA oligo; shares compounds with APOBEC3A inh; UDG counterscreen, FAM/TAMRA uracil oligo fluorescence; inhibition, % at 20 µM; 1,000 tested, under 10 active
# * = called active by the depositor; i = inactive; ? = inconclusive; . = no result given; + = active, no number. Most compounds without a hit are left out; they make up all but 2.6% or so of the library. Unless noted, how the calls were made is not given here.
SMILES,APOBEC3A inh,PABP FP inh,A3G deaminase,MLLE-PAM2 inh,eIF4H FP inh,PHOSPHO1 inh,A3A conf,UDG ctr A3A
O=C(NCCOc1ccccc1)c1ncn[nH]1,76*,i,21,-106,0,12,52*,-3
COc1ccc(CCC(=O)Nc2ccc(S(=O)(=O)NC3=NCCCCC3)cc2)cc1,.,.,.,-11,.,.,.,.
Clc1ccc(CN2CCN(c3ccccc3)CC2)cn1,-9,i,-11,0,4,14,.,.
CCN(CC)C(=O)C1=C(C)NC(=S)NC1c1cccs1 (centres undefined),-3,i,-5,9,-7,11,.,.
CC(c1ccccc1)n1c(Cn2ncc3ccccc3c2=O)n[nH]c1=S (centres undefined),-5,i,30,10,-9,-54,.,.
Cc1ccc(CNC(=O)CCNC(=O)c2ccc([N+](=O)[O-])cc2)cc1,46*,.,12,-90,.,.,41*,1
O=C(Cc1ccccc1)NCC(=O)OCC(=O)c1ccc(F)cc1,7,i,12,6,-3,22,.,.
N/C(=N/OC(=O)c1cccc([N+](=O)[O-])c1)c1cccc([N+](=O)[O-])c1,47*,i,-4,19,-4,-3,7,5
O=C1/C(=C/c2cccnc2)SC(=S)N1CC1CCCO1 (centres undefined),6,i,-2,35,-3,27,.,.
O=C(OCC(=O)N1CCN(C(=O)c2ccco2)CC1)c1cc(-c2ccc(F)cc2)nc2ccccc12,0,i,-1,5,-2,-5,.,.
COc1ccc(CCN2C(=O)CC(Sc3ncccc3C(=O)O)C2=O)cc1OC (centres undefined),98*,i,-4,5,9,-27,-5,2
Cc1ccc(NC(=O)CCSc2nnc(C)o2)cc1,2,i,-2,4,-1,36,.,.
COc1ccc(C(c2nnnn2C(C)(C)C)N2CCN(c3nc4ccccc4s3)CC2)cc1OC (centres undefined),.,i,.,4,-15,9,.,.
CCC[n+]1c(C)sc2c(OC)ccc(OC)c21,44*,i,19,-24,10,-7,20*,-1
Cc1ccc(NC(=O)CN(c2ccccc2F)S(C)(=O)=O)cc1,52*,i,3,-7,1,-15,-2,.
C=CCn1c(-c2ccco2)n[nH]c1=S,-18,i,32,-23,0,-101,.,.
Cc1ccc(C)c(NC(=O)c2ncn[nH]2)c1,45*,i,12,-110,-1,10,41*,-1
CCOc1cc(/C=C2\SC(N)=NC2=O)ccc1O,0,i,-9,-135,-8,-6,.,.
Cc1ccc(SCCC(=O)NNC(=O)c2ccccc2F)cc1,-2,.,-6,8,.,.,.,.
COc1ccc(OC)c(NS(=O)(=O)c2cccs2)c1,62*,i,-5,-8,-4,19,-1,3
O=C(NCCc1ccccc1)c1ccc2c(c1)OCCCO2,42*,i,6,-115,-6,30,51*,2
O=S(=O)(Cc1ccccc1)N1CCc2ccccc21,-2,i,-11,.,?,7,.,.
O=C(O)c1cccc(-c2ccc(/C=C3/SC(=Nc4ccccc4)N(Cc4cccnc4)C3=O)o2)c1,52*,+,20,-10,64*,29,33*,2
COc1ccc(NC(C#N)c2ccccc2OCc2ccccc2)cc1 (centres undefined),-6,i,-9,-10,1,-14,.,.
CCCC[n+]1c(C)sc2cc(OC)ccc21,65*,+,18,-34,-4,-45,66*,-2
SMILES,APOBEC3A inh,PABP FP inh,A3G deaminase,MLLE-PAM2 inh,eIF4H FP inh,PHOSPHO1 inh,A3A conf,UDG ctr A3A
O=C(COC(=O)c1ccc([N+](=O)[O-])o1)NC1CCCc2ccccc21 (centres undefined),2,.,-3,1,.,.,.,.
O=C(CN1C(=O)NC2(CCCC2)C1=O)NCc1ccccc1,-3,.,-7,-3,.,.,.,.
Cc1ccc(C)c(NC(=O)CCN2CCN(CCO)CC2)c1,-3,i,-3,2,-3,-19,.,.
COC(=O)c1[nH]c2ccc(Cl)cc2c1NC(=O)CN1CCc2cc(OC)c(OC)cc2C1,41*,i,9,-121,1,-16,60*,-3
Cc1c(CN(C)C(=O)c2ccc(Br)o2)cnn1C,0,i,-8,10,-4,-19,.,.
CC(C)Cc1ccc(CN2CCC(n3nccc3NC(=O)C3CCCC3)CC2)cc1,-1,i,-5,1,0,9,.,.
Cc1ccc(OC(C)C(=O)Nc2ccc3c(c2)n(C)c(=O)n3C)c(C)c1 (centres undefined),84*,.,19,-80,.,-132,29,.
CC(c1ccc2c(c1)OCO2)n1c(=S)[nH]c2ccccc2c1=O (centres undefined),-5,.,-11,-59,.,.,.,.
Cc1cc(C=O)c2c(c1)C=CC1(Oc3ccccc3C(=O)N1C)O2 (centres undefined),.,?,.,.,?,1,.,.
Cc1cccc(NC(=O)CSc2ccc(C(N)=O)cc2[N+](=O)[O-])c1C,44*,i,23,-87,-4,1,6,.
CC(C)(C)c1ccc(C(=O)N2CCN(CCNC(=O)C(=O)NCc3ccccc3)CC2)cc1,-7,i,-9,3,59,10,.,.
COc1ccc(N2Cc3cccc(C(=O)N4CCN(C(=O)c5ccco5)CC4)c3C2=O)cc1,59*,+,29,-10,93*,-4,43*,.
COC(=O)c1cccc(N2C(=O)c3ccccc3S2(=O)=O)c1,40*,i,19,-114,2,92*,1,.
Cn1cnc(C(=O)N2CCN(c3ccccc3)CC2)c1C(=O)N1CCN(c2ccccc2)CC1,59*,.,16,-110,.,.,67*,2
